# Assay outcomes: PubChem, several laboratories
# FBA Mtb inh: Mtb fructose-bisphosphate aldolase inhibition | inhibition, % at 1 µM | purified M. tuberculosis FBA, fluorescence read-out | P9WQA3 | hit rate 2.3% among 360,000 | AID 588726; in the data active = inhibition above about 27%;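 also: 0% = vehicle and 100% = reference inhibitor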
# Target sequence (P9WQA3 whole entry, looked up): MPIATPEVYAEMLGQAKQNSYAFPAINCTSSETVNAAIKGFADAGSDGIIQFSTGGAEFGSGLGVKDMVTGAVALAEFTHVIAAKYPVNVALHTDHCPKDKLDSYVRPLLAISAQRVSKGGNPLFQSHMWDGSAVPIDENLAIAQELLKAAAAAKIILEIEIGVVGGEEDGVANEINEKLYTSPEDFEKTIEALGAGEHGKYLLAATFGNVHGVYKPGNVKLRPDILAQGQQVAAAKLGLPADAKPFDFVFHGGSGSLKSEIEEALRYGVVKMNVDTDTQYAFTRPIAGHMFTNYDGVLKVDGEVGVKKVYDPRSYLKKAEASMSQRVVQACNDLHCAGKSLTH
# RecA splice inh: blocks M. tuberculosis RecA intein splicing | cell-free RecA intein splicing, fluorescence | inhibition, % (concentration not given with the values) | hit rate 0.75% among 290,000 | AID 2221; in the data active = inhibition above about 30%;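 also: 0% = vehicle wells and 100% = reference inhibitor control wells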
# GDH-TPI inh: GDH-TPI coupled enzyme inhibition counter-screen; GDH-TPI coupled enzyme counterscreen, NADH absorbance; inhibition, % at 4.8 µM; hit rate 1.2% among 360,000; AID 588335;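 also: 0% = DMSO wells and 100% = wells lacking the enzyme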
# CCHFV vOTU inh: blocks the CCHF virus ovarian tumor domain protease. CCHFV vOTU protease, Pep-AMC fluorescence. inhibition, % at 11.5 µM. hit rate 0.55% among 370,000; also: 0% = vehicle wells with enzyme and 100% = no enzyme wells
# An asterisk follows results filed as active; nt = no result shown; + = active, no number. Hits are enriched below; roughly 4.2% of the tested compounds scored in any of these assays. Rule as the data show it, unless noted: active = inhibition above about 30%; inactive = the rest.
SMILES,FBA Mtb inh,RecA splice inh,GDH-TPI inh,CCHFV vOTU inh
CN(C)S(=O)(=O)c1ccc(-c2cn3ccccc3n2)cc1,160*,2,7,-138
Cc1cc(C)c(C(=O)/C=C/c2ccc(C(C)C)cc2)c(=O)[nH]1,-1,7,42*,3
CN1CCN(CCCNC(=O)c2ccc(/C=C3/Sc4ccccc4N(Cc4cccc(Cl)c4)C3=O)cc2)CC1,5,19,2,-11
COc1ccc2[nH]c3c(NCCCN4CCCC4=O)ncnc3c2c1,152*,2,18,-61
Cc1ccc(NC(=O)CN2C(=O)N/C(=C/c3ccc(C)s3)C2=O)cc1,-1,-10,32*,-19
CCCOc1ccc(-c2c(C(=O)N/N=C(\C)c3ccncc3)nnn2-c2nonc2N)cc1,5,0,15,12
CCOC(=O)Nc1ccc2c(COC(=O)CNS(=O)(=O)c3ccc(NC(C)=O)cc3)cc(=O)oc2c1,160*,1,13,-123
CCOC(=O)C1(C)CCN1C(=O)c1cccc(C#N)c1 (centres undefined),-1,nt,2,1
CC(C)(C)OC(=O)COc1cc(OCC(=O)OC(C)(C)C)c2c(=O)cc(-c3ccccc3)oc2c1,28*,7,21,20
COc1ccc2ccc3cccc[n+]3c2c1,134*,nt,-2,-168
CCN(CC)c1ccc(NC(=O)c2ccc3c(c2)OCO3)c(C)c1,-4,-2,-10,-7
Cc1ccccc1N=C/C=C1\N(C)c2ccccc2C1(C)C,2,-3,35*,3
O=C(CNS(=O)(=O)c1ccc(Br)cc1)OCc1cc(=O)n2cc(Br)ccc2n1,nt,-3,nt,1
COc1ccc(-c2nc(C#N)c(NCc3ccccc3Cl)o2)cc1,10,2,1,4
Oc1[nH]c2ccccc2c1C=Nc1ccccc1,-6,-1,34*,9
CC(C)n1c(=NC(=O)c2ccco2)c(C#N)cc2c(=O)n3ccccc3cc21,+,-233,5,-174
CCC(=O)Nc1cccc(-c2nc3ccccc3c(=O)o2)c1,5,-1,9,-1
CCOC(=O)c1cc2c(=O)n3ccccc3nc2n(Cc2ccco2)c1=NC(=O)c1cccc(OC)c1,139*,-18,39*,-73
CC1(c2nnc(-c3cccc(Cl)c3)o2)CC(c2ccccc2)=NO1 (centres undefined),-1,6,-11,0
O=C(NC(=S)NC1CCN(Cc2ccccc2)CC1)c1ccc(F)cc1,+,1,2,7
COc1ccc(NC(=O)CCCc2ccccc2)cc1OC,-1,0,3,-12
Cc1cc2nc(-c3ccc[nH]c3=O)n(Cc3cccc(F)c3)c2cc1C,149*,-2,23,-147
COc1ccc(C2C(C(=O)Nc3ccc(Cl)cc3)CCC(=O)N2c2ccc(OC)cc2)cc1 (centres undefined),nt,nt,nt,6
COc1ccc2cc(OCC(=O)NNC(=O)Nc3ccc(F)cc3)ccc2c1,7,-6,7,2
CC[n+]1c(/C=C/N(C)c2ccccc2)oc2ccc(F)cc21,-1,21,42*,4
SMILES,FBA Mtb inh,RecA splice inh,GDH-TPI inh,CCHFV vOTU inh
C[C@@H]1CN([C@@H](C)CO)C(=O)c2cc(C#Cc3ccccc3)cnc2O[C@H]1CN(C)C(=O)c1ccccc1F,-2,nt,11,6
C=C(C)COc1ccc2c(CC)cc(=O)oc2c1C,21,0,11,-1
CCCCCCCCN1C(=O)[C@H](CC(=O)NCc2cccs2)C[C@@]2(C(=O)OC)CCCCC=C12,nt,nt,nt,23
Cc1ccccc1CS(=O)(=O)Cc1ccc(C(=O)Nc2ccc(F)cc2F)o1,nt,nt,nt,11
CC1Sc2ccc(S(=O)(=O)N3CCC(C(=O)NCc4ccccc4)CC3)cc2NC1=O (centres undefined),0,1,8,7
CN(C)C=NC(=O)c1ccc(N2CCN(c3ncc(C(F)(F)F)cc3Cl)CC2)cc1,4,1,19,-4
Cn1c(SCC(=O)NCc2ccccc2)ncc(C(=O)Nc2ccccc2)c1=O,0,5,9,6
Nc1c(C(=O)Nc2ccccc2F)sc2nc(-c3cccnc3)ccc12,0,-19,12,4
COC(=O)/C=C1\Nc2ccc(Cl)cc2C(=O)NC1=O,nt,nt,nt,-64
COc1cc(/C=C/C(=O)Nc2ccc(S(=O)(=O)Nc3onc(C)c3C)cc2)cc(OC)c1OC,0,nt,39*,22
O=C(CN1C(=O)/C(=C\c2ccco2)SC1=S)Nc1ccc(O)cc1C(=O)O,-4,14,12,31*
Cc1noc(/C=C/N(C)C)c1S(=O)(=O)N1CCCC(C(=O)Nc2ccccc2F)C1 (centres undefined),0,8,47*,23
COCCNc1oc(-c2ccc(Cl)cc2)nc1C#N,+,-1,37*,-119
Cc1c(C(=O)N2CCN(C3CCS(=O)(=O)C3)CC2)oc2c(F)cccc12 (centres undefined),6,nt,3,-2
O=[N+]([O-])c1ccc2[nH]c(O)c(N=NC3CS(=O)(=O)CC3O)c2c1 (centres undefined),2,0,45*,16
O=c1c2oc3ccccc3c2[nH]c(=S)n1-c1ccc(F)cc1,3,0,33*,12
COc1cccc(/C=C/C(=O)NCc2ccc(S(N)(=O)=O)cc2)c1,28*,1,-4,-13
CC(C)Oc1ccc(C(=O)Nc2ncn[nH]2)cc1,3,-1,6,-13
O=S(=O)(Nc1ccc(NS(=O)(=O)c2ccccc2)c2ccccc12)c1ccccc1,3,nt,27,24
CCc1cc2c(SCC(=O)N3CCN(C(=O)c4cccs4)CC3)ncnc2s1,-1,nt,1,-1
Cc1ccc2c(c1)c1c(n2CC(O)Cn2c(C)nc3ccccc32)CCCC1 (centres undefined),4,2,6,4
CCN1C(=O)[C@@H]2C(C(=O)c3cnccn3)=NN[C@@H]2C1=O,-1,12,32*,13
NC(=O)N=Nc1c2[nH]c3ccccc3nc-2c2ccccc12,2,-1,36*,13
Oc1ccc(Nc2nc(-c3ccc(O)cc3)cs2)cc1,1,34*,17,1
O=Cc1coc2c(ccc3ccccc32)c1=O,nt,-5,nt,nt
SMILES,FBA Mtb inh,RecA splice inh,GDH-TPI inh,CCHFV vOTU inh
CN(c1ccccc1)S(=O)(=O)c1cccc(C(=O)NCC(c2cccs2)N2CCOCC2)c1 (centres undefined),1,nt,9,1
C[C@@H]1COc2cc(Br)ccc2S(=O)(=O)N1Cc1cn(CC2CCCCC2)nn1,nt,nt,nt,3
Cc1ccn2c(=O)c(NC(=O)c3ccc4c(c3)OCO4)c(C)nc2c1,0,nt,31*,4
CCOC(=O)C1CCCN(CC(=O)/C=C2/N(C)c3ccccc3C2(C)C)C1 (centres undefined),6,-4,31*,-5
CC(C)(C)NC(=O)C1(C)CCC(=O)N1C1CCN(Cc2ccccc2)CC1 (centres undefined),3,nt,nt,-2
COc1ccc(CCNC(=O)c2cc3ccccc3oc2=O)cc1,0,2,17,-1
CCCCNC(=S)N1CCN(c2ccc(C(C)=O)cc2)CC1,-1,0,35*,-3
COc1ccc(-c2cc(CNC(=O)CCl)on2)cc1,3,37*,10,9
CCOC(=O)C1=C(COC(=O)CNC(=O)c2ccc(Cl)cc2Cl)NC(=O)NC1C (centres undefined),-2,2,2,-13
COc1cccc(/C=N/n2nnnc2N)c1OCC#N,15,3,10,-14
